Bioassay records (PubChem BioAssay)
Neddylation inh: inhibitors of human cullin neddylation; TR-FRET cullin neddylation, biochemical; inhibition, % at 25 µM; hit rate 0.58% among 360,000; AID 651699; in the data active means inhibition above about 36%
GC-A act: GC-A (human) enzyme activation; activation, % at 10 µM; HEK293 GC-A cells, cGMP TR-FRET, EC30 ANP; 0% at EC30 ANP, 100% saturating ANP; AID 1671463; hit rate 0.14% among 370,000; in the data active means activation above about 40%
NPR2 activator: GC-B (human) receptor activation; HEK293-GC-B cells, CNP EC30, cGMP TR-FRET; 0% at EC30 CNP, 100% saturating CNP; activation, % at 10 µM; hit rate 0.11% among 370,000;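 active means activation at 10 µM reaching about 35% in either raw or pattern-adjusted values, limit read from the data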
NadD inh: blocks S. aureus nicotinate mononucleotide adenylyltransferase | purified NadD enzyme, colorimetric absorbance read-out | inhibition, % at 20 µM | hit rate 0.78% among 360,000; in the data active means inhibition above about 26%
Neddyl inh conf: cullin neddylation inhibition, confirmation | hit rate 13% among 1,800 | TR-FRET cullin neddylation biochemical assay | calls only at 25 µM | shares compounds with Neddylation inh; in the data active means inhibition above about 40%;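 further: neddylation substrate is the cullin 1 ring ligase complex with SKP2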
An asterisk follows results filed as active; i = inactive; x = no result shown; + = active, no number; ! = not active in a repeat. This is a sample that favours compounds with a hit; in the whole collection about 1.5% have one here.

SMILES	Neddylation inh	GC-A act	NPR2 activator	NadD inh	Neddyl inh conf
COCCn1c(SCC(=O)NC(=O)NC(C)C)nc2ccccc21	-2	42*	-3	-4	x
CN(C)C(=O)N1CCN(C(=O)[C@H]2O[C@@H](n3ccc(N)nc3=O)[C@H](O)[C@@H]2O)CC1	x	2	-1	x	x
Cc1c(OCc2ccc(C(=O)O)o2)ccc2c3c(c(=O)oc12)CCC3	51*	3	0	-6	i
COc1ccc(C(=O)Nc2ccc(NC(=O)c3cccs3)cc2)cc1Cl	40*	2	-5	16	i
CCOC(=O)N1CCN(CCC(=O)c2ccc(OC)cc2)CC1	-2	4	-5	-6	x
Cn1c(=O)c2nc(NCc3ccccc3)cnc2n(C)c1=O	64*	4	-1	3	+
O=C(/C=C(\Nc1ccc(Cl)c(Cl)c1)c1ccccc1)c1ccccc1	x	-2	-4	x	x
Cc1ccc(-n2nc3c(N4CCC(C(=O)NCc5cccc(F)c5)CC4)nnc(C)c3c2C)cc1	42*	x	x	7	x
COC(=O)CCC(=O)OC1(C)C(=O)C=C2C=C(c3ccsc3)OC=C2C1=O (configuration not stated)	-21	x	x	35*	x
O=C(NN=Cc1cccc(OCc2ccccc2)c1)c1cc(-c2ccc(Cl)cc2)n[nH]1	x	2	1	x	x
CCc1ccc(N(C(=O)c2snc(C(N)=O)c2N)C(C(=O)NC2CCCC2)c2ccco2)cc1 (configuration not stated)	41*	-2	1	2	i
Cc1ccc(S(=O)(=O)c2n[nH]n3c2nc(=O)c2ccccc23)cc1	40*	-7	-2	-3	i
COc1cc2cc(-c3ccc(OC)c(OC)c3C)nc(N)c2cc1OC	38*	3	-6	-5	i
COC(=O)C1=C(C)NC(=O)/C1=C\c1cc(C)n(-c2ccc(F)cc2)c1C	13	-1	0	6	x
C[C@H](O)[C@@H]1C(=O)N2CCc3c([nH]c4cccc(-c5ccccc5)c34)[C@@H]2C[C@@H]1N(C)C(=O)OCc1ccccc1	x	-7	0	x	x
O=C1CCC[C@H]2C[C@H](NCc3cccc(Cl)c3)CC[C@]23CCCN13	x	0	-3	x	x
CSc1ccc(/C=C(\NC(=O)c2ccc(C)cc2)C(=O)Nc2cccc(C)c2)cc1	54*	-1	6	13	i
COCCn1c(SCC(=O)Nc2ccccc2F)nc2c([nH]c3ccccc32)c1=O	13	55*	2	-1	x
COC(=O)CCC(=O)OC1(C)C(=O)C=C2C=C(C3CC3)N(c3cccc(C#N)c3)C=C2C1=O (configuration not stated)	44*	-3	1	3	i
COc1cccc(CNC(=O)C2CCC(CNS(=O)(=O)c3cccc4cccnc34)CC2)c1OC (configuration not stated)	x	3	-3	x	x
C#CCOCCOCCOCCNc1nc(N2CCOCC2)nc(N2CCN(C(=O)[C@H](Cc3cc4ccccc4[nH]3)n3cc([C@@H](N)CC(C)C)nn3)CC2)n1	-12	x	x	6	x
COC(=O)[C@]12C[C@H](CC(=O)N3CCCC3)C(=O)N(CCC3=CCCCC3)C1=C[C@H](C(C)C)O[C@@H]2C1CC1	x	1	3	x	x
CN[C@H]1C[C@H]2c3[nH]c4c(-c5ccc6c(c5)OCO6)cccc4c3CCN2C[C@H]1[C@H](C)O	x	-8	-18	x	x
COc1cc(CNc2ccc(N3CCOCC3)c(C(=O)O)c2)ccc1OCC(N)=O	42*	4	-1	3	i
O=C(Nc1c(-c2ccc(F)cc2)nc2ncccn12)C1CC1	x	0	0	x	x
SMILES	Neddylation inh	GC-A act	NPR2 activator	NadD inh	Neddyl inh conf
O=S(=O)(c1ccccc1)N1CCN(c2cccc(Cl)c2)CC1	3	1	0	-5	x
CC(C)C1Oc2cc3oc(=O)ccc3cc2C1=O (configuration not stated)	46*	-3	-3	3	i
COc1ccc(C(=O)Nc2ccc(Cl)cc2C(=O)NCc2ccco2)cc1OC	27	33	39*	-7	x
CCOC(=O)c1cnc2c(C(=O)OC)cccc2c1NCc1ccco1	42*	10	-8	-4	i
CCN(CC)C(=O)c1sc2nc(-c3ccncc3)[nH]c(=O)c2c1C	39*	6	-6	-3	+
Nc1ccccc1Nc1ccc([N+](=O)[O-])cc1[N+](=O)[O-]	-33	-1	2	-1	x
O=C(CSc1nc(-c2ccc(F)cc2)nc2c1Cc1ccccc1O2)Nc1cccc(C(=O)O)c1	-60	-20	-5	10	x
Cc1cc([N+](=O)[O-])cc2c1NC(c1ccccn1)C1CC=CC21 (configuration not stated)	-28	-13	-5	29	x
CCN(CC)c1ccc(/C=N/NC(=O)CC(C)C)cc1	54*	-2	2	-1	+
COc1ccc(Nc2oc(COc3ccccc3OC)nc2C#N)cc1	42*	8	3	-7	i
CC(=O)Nc1ccc(NC(=O)COc2ccc(-c3ccc(C#N)cc3)cc2)cc1	-112	3	-6	-6	x
Cn1c(=O)c2c([nH]c(=S)n2CCCc2ccccc2)n(C)c1=O	-7	1	1	24	x
CN(C)c1cccc(C(=O)OCC(=O)N2CCc3ccccc3C2)c1	42*	0	-6	4	i
CC1Nc2ncnc(N3CCc4ccccc4C3)c2N(Cc2ccc(Br)cc2)C1=O (configuration not stated)	-4	-8	-9	45*!	x
CCCOc1cccc(C2C(C(=O)c3cc4ccccc4o3)=C(O)C(=O)N2c2cc(C)on2)c1 (configuration not stated)	44*	7	-8	15	i
COc1cccc(/C=N/NC(=O)c2cc3c(OC)cccc3[nH]2)c1OC	43*	8	2	2	i
NC(c1csc(Nc2nccc(C(F)(F)F)n2)n1)C1CCCCC1 (configuration not stated)	-4	-1	50*	1	x
COC(=O)C[C@@H]1CC[C@@H]2[C@@H](COc3ccc(NC(=O)Nc4ccc(F)cc4)cc3C(=O)N2C)O1	x	-2	-3	x	x
O=C1C2CC3N1CCC31c3ccccc3-n3c1c2ccc3=O (configuration not stated)	45*	2	2	0	+
CCn1c(C)cc(/C=C2/SC(=S)NC2=O)c1C	-8	1	-6	-4	x
O=C(NCCc1c[nH]c2ccccc12)OCc1cn(-c2cccc(C(F)(F)F)c2)nn1	x	-1	1	x	x
CCC(=O)OCCNc1cc(Sc2nc3ccccc3[nH]2)c2nonc2c1[N+](=O)[O-]	8	43*	27	3	x
N#CC1=C(N)Oc2c(ccc3ccccc23)C1c1ccsc1 (configuration not stated)	3	0	-4	8	x
